# Bioassay records (PubChem BioAssay)
# A selection: hits, their analogues and other compounds. The true share with any hit is near 1.5%.
# GLD-1 TGE inh = GLD-1-TGE RNA interaction inhibition (C. elegans). purified GLD-1 + fluorescein TGE RNA, fluorescence polarization. hit rate 0.44% among 320,000. Q17339. inhibition, % at 5.96 µM. AID 2280;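 active = percent inhibition above a per-plate cutoff, the plate mean of test compounds plus 3 SD, cut at about 30% in these data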
# IDE cell activ = activators of human insulin-degrading enzyme in cells; hit rate 0.073% among 340,000; P14735; AID 493087; activation, % at 5.96 µM; HEK cells, FAbeta-B cleavage, fluorescence polarization; 0% vehicle, 100% cell-free pure enzyme wells;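 active = activation above the mean of all tested compounds plus 3 SD, set per screening campaign, cut at about 17% in these data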
# MEX-5 binding = C. elegans MEX-5 TCR-2 RNA binding activity | hit rate 0.38% among 300,000 | MEX-5/FITC-TCR2 RNA binding, fluorescence polarization; hits give low values | Q9XUB2 | activity score (negative = inhibition of binding), % at 10 µM;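 active = inhibition past about -25% in most replicates, and total fluorescence under double the plate's negative control median, limit read from the data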
# IDE cell inh = cellular human IDE inhibition | HEK cells, FAbetaB cleavage, fluorescence polarization | inhibition, % at 5.59 µM | P14735 | hit rate 0.41% among 320,000;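 active = percent inhibition above the average of all tested compounds plus 3 SD, set per screening campaign, cut at about 16% in these data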;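 also: IDE supplied by intact live HEK cells; FP after avidin binding of uncleaved biotin substrate so inhibition keeps polarization high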
# Bcl-xL primary = inhibitors of human Bcl-xL; hit rate 0.7% among 320,000; GST-Bcl-xL / FITC-Bim BH3 peptide fluorescence polarization; inhibition, % at 10.9 µM;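 active = inhibition above the mean of all tested compounds plus 3 SD, cutoff set per campaign, cut at about 30% in these data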;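 also: inhibitors lower millipolarization by displacing the labeled peptide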
# Target sequence (Q07817 whole entry, looked up): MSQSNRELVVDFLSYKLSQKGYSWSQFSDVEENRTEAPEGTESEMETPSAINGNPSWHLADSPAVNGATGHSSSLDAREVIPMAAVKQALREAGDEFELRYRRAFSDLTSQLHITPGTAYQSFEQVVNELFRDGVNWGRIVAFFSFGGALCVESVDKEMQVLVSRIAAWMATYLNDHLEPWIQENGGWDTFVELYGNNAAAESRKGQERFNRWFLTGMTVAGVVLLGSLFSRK
# MCL1 BIM primary = MCL1-BIM-BH3 interaction inhibition (human). inhibition, % at 10.9 µM. Q07820. GST-MCL1 / FITC-Bim-BH3 fluorescence polarization. hit rate 0.68% among 320,000;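 active = inhibition above the mean inhibition of all tested compounds plus 3 SD, set per campaign, cut at about 40% in these data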;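 also: higher means more loss of mP so more displacement of Bim peptide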
# Target sequence (Q07820 whole entry, looked up): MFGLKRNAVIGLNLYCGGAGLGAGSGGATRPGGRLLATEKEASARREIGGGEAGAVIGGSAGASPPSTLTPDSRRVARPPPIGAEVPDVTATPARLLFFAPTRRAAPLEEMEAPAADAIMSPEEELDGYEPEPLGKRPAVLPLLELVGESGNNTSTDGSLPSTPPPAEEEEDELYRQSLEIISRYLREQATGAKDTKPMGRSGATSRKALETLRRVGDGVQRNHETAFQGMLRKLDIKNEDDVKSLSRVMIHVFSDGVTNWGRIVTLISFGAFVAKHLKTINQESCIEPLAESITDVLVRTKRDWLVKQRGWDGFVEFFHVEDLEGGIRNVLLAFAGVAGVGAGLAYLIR
# A number is an active result; – = inactive; ? = inconclusive; · = no result given.
SMILES,GLD-1 TGE inh,IDE cell activ,MEX-5 binding,IDE cell inh,Bcl-xL primary,MCL1 BIM primary
COc1ccc(OCCOC(=O)Nc2ccccc2)cc1,–,–,–,–,–,–
CCNc1cc2oc(=O)c(CN3CCOCC3)c(C)c2cc1C,–,–,·,–,32.2,–
CNC[C@H](Cc1ccccc1)NC[C@@H](Cc1cccc2ccccc12)NCCc1ccc(C)cc1,–,18,–,–,–,–
CCOC(=O)C1=CNS(=O)(=O)NC1c1ccc(C(F)(F)F)cc1 (stereo not given),·,–,·,·,·,·
COc1ccccc1NS(=O)(=O)c1cc(NC(=O)c2ccc3c(c2)OCCO3)ccc1C,–,–,–,–,–,–
Cc1ccc(S(=O)(=O)/N=C/c2cc(Br)ccc2O)cc1,–,23.3,–,–,–,–
Cc1cccc(N=Nc2c(O)[nH]c3ccc(Br)cc23)c1,–,–,-32.6,–,–,–
COc1ccc(C2C=C(c3ccccc3)Nc3nnnn32)cc1 (stereo not given),–,–,–,–,–,–
Cc1nc(-c2nnc(SCC(=O)Nc3ccc(C(F)(F)F)cc3)n2C)cs1,–,–,–,–,–,–
CCOC(=O)[C@@H]1[C@H]2COc3ccc(Br)cc3[C@@H]2N2C(=O)N(c3ccc(F)cc3)C(=O)[C@]12C,–,–,–,–,–,–
CC1CCc2nn(CC(=O)NCCN3CCCCC3C)cc2C1 (stereo not given),–,–,-35,–,–,–
C=CCC[C@H](Cc1ccc(F)cc1)C(=O)OC[C@@H](NC(=O)[C@H](CC=C)CC(=O)NCCO)C(C)(C)C,–,–,·,–,·,·
CC(C)SCC(=O)Nc1ncc2c(n1)-c1ccccc1CC2,–,–,–,–,35,–
CNC[C@H](CC1CCCCC1)NC[C@H](Cc1ccccc1)NCCC12CC3CC(CC(C3)C1)C2,–,34.7,–,–,–,–
CCn1cnc2scc(-c3ccccc3)c2c1=O,–,–,–,–,–,–
Cn1c(=O)c2[nH]c(N/N=C(/C#N)C(N)=O)nc2n(C)c1=O,–,·,-27,–,–,–
CS(=O)(=O)Oc1ccc(Br)cc1/C=C1/N=C(c2ccco2)OC1=O,–,–,–,–,–,–
Cc1ccccc1NC(=S)N/N=C1\CC(C)(C)Oc2ccc(O)cc21,–,–,–,–,82.2,–
COc1cc2c3nnc(-c4ccc(F)cc4)c-3cn(Cc3ccccc3F)c2cc1OC,·,–,·,·,·,·
Cc1ccc(C=C2C(=O)c3ccccc3C2=O)o1,–,–,–,–,–,–
COC(=O)COc1ccc2c(c1)O/C(=C\c1ccco1)C2=O,–,–,–,–,75,–
Cc1ccc(-n2c(SCC(=O)N(C)C3CCS(=O)(=O)C3)nc3ccccc3c2=O)c(C)c1 (stereo not given),–,–,·,–,·,·
CC(C)Cn1cnc2c1c(=O)n(CC(=O)NC(=O)NC(C)(C)C)c(=O)n2Cc1ccccc1,–,–,–,–,–,–
COC(=O)C1=C(c2ccc(OC)cc2)OC(=O)C1(C)C,–,–,–,–,–,–
O=C1/C(=C\c2cccc([N+](=O)[O-])c2O)SC(=S)N1Cc1ccccc1,–,–,–,–,–,–
SMILES,GLD-1 TGE inh,IDE cell activ,MEX-5 binding,IDE cell inh,Bcl-xL primary,MCL1 BIM primary
CCOc1ccc(C2C(C#N)=C(N)Oc3cc(C)n(Cc4ccco4)c(=O)c32)cc1OC (stereo not given),–,–,–,–,–,–
COCCN(C(=O)CSc1nnc(-c2ccccc2F)o1)c1c(N)n(CC(C)C)c(=O)[nH]c1=O,–,–,–,–,–,–
COc1ccc(OCCNc2cc(N3CCOCC3)ccc2[N+](=O)[O-])cc1,–,20.4,–,–,–,–
COc1cccc(Nc2nc3ccccc3nc2NS(=O)(=O)c2cccs2)c1,–,–,–,–,–,–
COc1cccc(C(=O)NCc2ccc3c(c2)cc(C)n3C)c1,–,–,–,–,–,–
O=C1OC2(c3ccccc31)c1cc(I)c(O)c(I)c1Oc1c2cc(I)c(O)c1I,51,·,·,–,88,87
N#CC(C#N)=C(N)CSc1cccc[n+]1[O-],–,–,–,–,30,–
Cc1ccc(C(c2ccc(C)c(C)c2)C(O)C2OC(=O)C(O)C2O)cc1C (stereo not given),·,–,·,·,·,·
O=S(Cc1ccc(Br)cc1)Cc1nnc(SCc2ccc(Br)cc2)n1-c1ccccc1 (stereo not given),–,–,–,–,–,–
COc1ccccc1N1C(=O)C(Cl)=C(Nc2ccccc2O)C1=O,·,–,-29,·,·,·
COc1ccc(NC(=S)NNc2ccc(S(=O)(=O)Nc3ccccc3C(=O)O)cc2[N+](=O)[O-])cc1,–,–,-87,–,–,–
COc1ccc2nc(NNC(=O)c3cc(=O)c4ccccc4o3)sc2c1,–,–,–,–,–,–
Cc1cc(O)c(-c2cc(O)c(C)cc2O)cc1O,–,–,-79.8,–,–,–
CCOc1cc(/C=C2/NC(=O)N(CC(=O)OC)C2=O)ccc1OC,–,–,–,–,–,–
CC(=O)OC1CSC2c3ccccc3C(=O)N2Cc2sccc21 (stereo not given),–,–,–,–,–,–
CCOC(=O)c1c(/N=C/c2ccc(O)cc2O)sc2c1CCC2,32.6,·,–,–,–,–
Cc1cc2c(c(=O)n1Cc1ccco1)C(c1cccnc1)C(C#N)=C(N)O2 (stereo not given),–,–,–,–,47.1,45.3
Cc1cccc(NC2=Nc3ccccc3N3C2=Nc2c(c(C)nn2-c2ccccc2)C3c2ccc(O)c(O)c2)c1 (stereo not given),–,–,?,–,48,42
O=C(Oc1ccc(C(=S)N2CCC(O)CC2)cc1)c1ccc(Cl)cc1,–,–,–,–,99.9,–
CCOc1ccc(C2C=C(c3ccc(F)cc3)Nc3ncnn32)cc1 (stereo not given),44,–,–,–,38,45
C[C@@H]1NC(=O)N[C@@H]1CCCCCC(=O)O,–,51,–,–,–,–
N#CC1=C(N)OC2=C(CC/C2=C\c2ccccc2Cl)C1c1ccccc1Cl (stereo not given),–,–,–,–,–,–
NNc1nc(C(F)(F)F)nc2ccccc12,–,–,–,–,–,–
CCOC(=O)N1CCc2cc(OC)c(OC)c3c2c1cc1cc(OC)c(OC)cc13,·,–,·,·,·,·
CC(=O)NNC(=O)c1sc(=S)n2c1[nH]c(=O)c1sccc12,–,–,-48.9,–,–,–
CCN(CC)CCNC(=O)CS(=O)Cc1nc(-c2ccc(Cl)cc2)oc1C (stereo not given),–,–,–,–,–,–
O=C(N/N=C\c1c(O)ccc2ccccc12)c1cncc(Br)c1,–,47.4,?,–,–,–
Cc1nc2sc3c(c2c(=O)[nH]1)CCC3,–,–,–,–,–,–
